In PubChem BioAssay AID1159580 (chemical genetic matrix, 2015):
In all, about 5,500 compounds went through this assay and about 2,000 (36%) were called active. Inconclusive results (about 18%) are left out. No stated cut-off is given here; in the data, active means normalized growth mostly below about 0.91 (no sharp cut-off); inconclusive means no clear call, values can overlap the other calls; inactive means mostly above about 0.92. This is one part of the list.

Assay: chemical genetic growth profiling, strain panel (AID 1159580);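 further: tested at 20 µM; growth read once vehicle control cultures reached saturation at 30 °C; 1 = growth at the plate median or of vehicle wells; lower values mean less growth of the strain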
Details: S. cerevisiae deletion strains, growth OD
[1] = locus YAR019C, strain CDC15, active compounds read low
[2] = locus YBL105C, strain PKC1, active compounds read low
[3] = locus YBR135W, strain CKS1, active compounds read low
[4] = locus YBR136W, strain MEC1, active compounds read low
[5] = locus YBR160W, strain CDC28, active compounds read low
[6] = locus YDL017W, strain CDC7, active compounds read low
[7] = locus YDL028C, strain MPS1, active compounds read low
[8] = locus YDL101C, strain DUN1, active compounds read low
[9] = locus YDL108W, strain KIN28, active compounds read low
[10] = locus YDL132W, strain cdc53, active compounds read low
[11] = locus YDL214C, strain PRR2, active compounds read low
[12] = locus YDR052C, strain DBF4, active compounds read low
[13] = locus YDR054C, strain cdc34, active compounds read low
[14] = locus YDR226W, strain ADK1, active compounds read low
[15] = locus YDR477W, strain SNF1, active compounds read low
[16] = locus YER123W, strain YCK3, active compounds read low
[17] = locus YER133W, strain GLC7, active compounds read low
[18] = locus YFL009W, strain cdc4, active compounds read low
[19] = locus YFL029C, strain CAK1, active compounds read low
[20] = locus YFR003C, strain YPI1, active compounds read low
[21] = locus YFR019W, strain FAB1, active compounds read low
[22] = locus YFR028C, strain CDC14, active compounds read low
[23] = locus YGR040W, strain KSS1, active compounds read low
[24] = locus YGR052W, strain FMP48, active compounds read low
[25] = locus YGR092W, strain DBF2, active compounds read low
[26] = locus YHR030C, strain SLT2, active compounds read low
[27] = locus YHR079C, strain IRE1, active compounds read low
[28] = locus YHR082C, strain KSP1, active compounds read low
[29] = locus YHR205W, strain SCH9, active compounds read low
[30] = locus YIL147C, strain SLN1, active compounds read low
[31] = locus YJL095W, strain BCK1, active compounds read low
[32] = locus YJL128C, strain PBS2, active compounds read low
[33] = locus YJL157C, strain FAR1, active compounds read low
[34] = locus YJR016C, strain ILV3, active compounds read low
[35] = locus YJR066W, strain TOR1 (second series), active compounds read low
[36] = locus YJR066W, strain TOR1, active compounds read low
[37] = locus YKL048C, strain ELM1, active compounds read low
[38] = locus YKL067W, strain YNK1, active compounds read low
[39] = locus YKL101W, strain HSL1, active compounds read low
[40] = locus YKL193C, strain SDS22, active compounds read low
[41] = locus YKL203C, strain TOR2, active compounds read low
[42] = locus YLR113W, strain HOG1, active compounds read low
[43] = locus YLR133W, strain CKI1, active compounds read low
[44] = locus YLR403W, strain SFP1, active compounds read low
[45] = locus YML070W, strain DAK1, active compounds read low
[46] = locus YMR001C, strain CDC5, active compounds read low
[47] = locus YMR205C, strain PFK2 (second series), active compounds read low
[48] = locus YMR277W, strain FCP1, active compounds read low
[49] = locus YNL006W, strain LST8, active compounds read low
[50] = locus YNL020C, strain ARK1, active compounds read low
[51] = locus YNL161W, strain CBK1, active compounds read low
[52] = locus YNL183C, strain NPR1, active compounds read low
[53] = locus YNL207W, strain RIO2, active compounds read low
[54] = locus YNL222W, strain SSU72, active compounds read low
[55] = locus YNL307C, strain MCK1 (second series), active compounds read low
[56] = locus YOL078W, strain AVO1, active compounds read low
[57] = locus YOL136C, strain PFK27, active compounds read low
[58] = locus YOR061W, strain CKA2, active compounds read low
[59] = locus YOR119C, strain RIO1, active compounds read low
[60] = locus YOR231W, strain MKK1, active compounds read low
[61] = locus YOR329C, strain SCD5, active compounds read low
[62] = locus YPL031C, strain PHO85, active compounds read low
[63] = locus YPL153C, strain RAD53, active compounds read low
[64] = locus YPL204W, strain HRR25, active compounds read low
[65] = locus YPL209C, strain IPL1, active compounds read low
[66] = locus YPL256C, strain CLN2, active compounds read low
[67] = locus YPR025C, strain CCL1, active compounds read low
[68] = locus YPR106W, strain ISR1, active compounds read low
[69] = locus YPR111W, strain DBF20, active compounds read low
[70] = strain NNK1, active compounds read low
[71] = strain TSCII, active compounds read low

Measured: normalized growth

Cc1cc(Cl)ccc1NNC(=O)c1ccno1
inactive: [1] 0.974 | [2] 0.958 | [3] 0.981 | [4] 0.968 | [5] 0.966 | [6] 0.97 | [7] 0.979 | [8] 0.967 | [9] 0.97 | [10] 0.987 | [11] 0.933 | [12] 0.968 | [13] 0.961 | [14] 0.976 | [15] 0.944 | [16] 0.884 | [17] 0.938 | [18] 0.974 | [19] 0.96 | [20] 0.967 | [21] 0.925 | [22] 0.979 | [23] 0.917 | [24] 0.996 | [25] 0.912 | [26] 0.954 | [27] 1 | [28] 1 | [29] 0.902 | [30] 0.971 | [31] 0.931 | [32] 0.927 | [33] 0.919 | [34] 0.987 | [35] 0.87 | [36] 1.01 | [37] 0.912 | [38] 0.939 | [39] 0.903 | [40] 0.971 | [41] 0.978 | [42] 0.871 | [43] 0.908 | [44] 0.903 | [45] 0.903 | [46] 0.962 | [47] 0.938 | [48] 0.978 | [49] 0.975 | [50] 0.912 | [51] 0.972 | [52] 0.953 | [53] 0.966 | [54] 0.978 | [55] 0.907 | [56] 0.977 | [57] 0.889 | [58] 0.946 | [59] 0.977 | [60] 0.899 | [61] 0.963 | [62] 0.942 | [63] 0.916 | [64] 0.904 | [65] 0.958 | [66] 0.958 | [67] 0.975 | [68] 0.945 | [69] 0.957 | [70] 0.955 | [71] 0.972

Cc1nnsc1C(=O)NNc1ccc(F)cc1F
inactive: [1] 0.951 | [2] 0.951 | [3] 0.956 | [4] 0.961 | [5] 0.956 | [6] 0.949 | [7] 0.97 | [8] 0.956 | [9] 0.965 | [10] 0.955 | [11] 0.706 | [12] 0.954 | [13] 0.929 | [14] 0.953 | [15] 0.711 | [17] 0.827 | [18] 0.965 | [19] 0.941 | [20] 0.968 | [22] 0.952 | [23] 0.789 | [24] 0.646 | [25] 0.636 | [27] 0.925 | [28] 0.85 | [29] 0.924 | [30] 0.967 | [31] 0.544 | [32] 0.938 | [33] 0.804 | [34] 0.962 | [35] 0.683 | [36] 0.791 | [37] 0.952 | [38] 0.819 | [39] 0.917 | [40] 0.96 | [41] 0.928 | [43] 0.812 | [44] 0.883 | [45] 0.696 | [46] 0.949 | [47] 0.906 | [48] 0.959 | [49] 0.975 | [50] 0.92 | [51] 0.945 | [52] 0.837 | [53] 0.961 | [54] 0.954 | [55] 0.678 | [56] 0.955 | [57] 0.808 | [59] 0.911 | [60] 0.908 | [61] 0.958 | [62] 0.858 | [63] 0.832 | [64] 0.917 | [65] 0.943 | [67] 0.957 | [68] 0.963 | [69] 0.966 | [70] 0.977 | [71] 0.947
active: [16] 0.459 | [21] 0.584 | [26] 0.831 | [42] 0.683 | [66] 0.602

Cc1nnsc1C(=O)NNc1c(Cl)cccc1Cl
inactive: [1] 0.975 | [2] 0.974 | [3] 0.976 | [4] 0.977 | [5] 0.973 | [6] 0.979 | [7] 0.978 | [8] 0.993 | [9] 0.981 | [10] 0.982 | [11] 0.951 | [12] 0.985 | [13] 0.982 | [14] 0.986 | [15] 0.959 | [16] 0.933 | [17] 0.97 | [18] 0.98 | [19] 0.972 | [20] 0.98 | [21] 0.958 | [22] 0.981 | [23] 0.926 | [24] 1.02 | [25] 0.952 | [26] 1.02 | [27] 0.982 | [28] 1.02 | [29] 0.942 | [30] 0.981 | [31] 0.992 | [32] 0.926 | [33] 0.939 | [34] 0.984 | [35] 0.926 | [36] 1.05 | [37] 0.958 | [38] 0.948 | [39] 0.905 | [40] 0.98 | [41] 1.02 | [43] 0.939 | [44] 0.935 | [45] 0.927 | [46] 0.978 | [47] 0.941 | [48] 0.98 | [49] 0.993 | [50] 0.946 | [51] 0.979 | [52] 0.983 | [53] 0.988 | [54] 0.973 | [55] 0.948 | [56] 0.978 | [57] 0.927 | [58] 0.927 | [59] 1.01 | [60] 0.925 | [61] 0.977 | [62] 0.971 | [63] 0.949 | [64] 0.952 | [65] 0.973 | [66] 0.921 | [67] 0.975 | [68] 0.965 | [69] 0.976 | [70] 0.978 | [71] 0.977
active: [42] 0.844

Cc1cc(C(=O)NNc2ccc(F)cc2F)no1
inactive: [1] 0.972 | [2] 0.967 | [3] 0.971 | [4] 0.969 | [5] 0.964 | [6] 0.972 | [7] 0.977 | [8] 0.959 | [9] 0.973 | [10] 0.984 | [11] 0.938 | [12] 0.963 | [13] 0.952 | [14] 0.963 | [15] 0.95 | [16] 0.822 | [17] 0.957 | [18] 0.974 | [19] 0.956 | [20] 0.974 | [21] 0.899 | [22] 0.961 | [23] 0.93 | [24] 0.995 | [25] 0.861 | [26] 0.923 | [27] 0.948 | [28] 1.01 | [29] 0.962 | [30] 0.971 | [31] 0.955 | [32] 0.965 | [33] 0.931 | [34] 0.974 | [35] 0.879 | [36] 0.998 | [37] 0.95 | [38] 0.953 | [39] 0.955 | [40] 0.976 | [41] 1.01 | [42] 0.932 | [43] 0.93 | [44] 0.934 | [45] 0.912 | [46] 0.969 | [47] 0.972 | [48] 0.975 | [49] 0.988 | [50] 0.953 | [51] 0.963 | [52] 0.979 | [53] 0.962 | [54] 0.959 | [55] 0.908 | [56] 0.967 | [57] 0.937 | [58] 0.822 | [59] 1.01 | [60] 0.921 | [61] 0.967 | [62] 0.939 | [63] 0.923 | [64] 0.925 | [65] 0.96 | [66] 0.934 | [67] 0.968 | [68] 0.962 | [69] 0.963 | [70] 0.979 | [71] 0.964
